Several values for one entry are separate records, joined by “and”; a condition that tells them apart may be missing. Equal values may be shown once. Records with an inconclusive call do not appear. The source holds several records for some structures; these can differ, active in one and inactive in another. Activity calls are given as the source filed them. Unless noted, calls follow the shape of the dose curve; as a rule, active = well fitted curve in the direction sought with a large enough effect; inconclusive = small, poorly fitted or top-dose-only effect, or another doubt; inactive = no such curve, though single readings can be large; an effect the other way counts as inactive or inconclusive.
Columns and labels:
NIH3T3 = test: qHTS assay to identify novel small-molecules to repurpose for Merkel cell carcinoma treatment (AID 1296009); conditions: MCC and control cell lines, CellTiter-Glo viability, 72 h; at 44.8 µM (top of the series) unless noted; also: nearly all actives have a fitted effect of over 60% in size
Procedure, shortened: (§1)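 Cells were treated for 72 hr at 37 degree celsius with compounds in 8- or 11-point dose response. Viability was read by CellTiter-Glo luminescence, normalized to no-cell (cytotoxicity) and DMSO controls.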

UISO = test: as above; conditions: MCC and control cell lines, CellTiter-Glo viability, 72 h; series mostly up to 46 µM
Procedure, shortened: as §1

WaGa = test: as above; conditions: MCC and control cell lines, CellTiter-Glo viability, 72 h; series mostly up to 46 µM
Procedure, shortened: as §1

C33A = test: Primary qHTS to identify gynecologic anti-cancer compounds using libraries of approved drugs and bioactive compounds (AID 1345084); conditions: Gynecologic cancer cell panel viability, ATPlite luminescence, 48 h; series mostly up to 57.5 µM; also: % is scaled to controls: 0 for no effect and ±100 for the full control effect; nearly all actives have a fitted effect of over 55% in size
Procedure, shortened: (§2)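 Cell viability after 48 h drug treatment, ATPlite luminescence readout; five doses.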

CAOV3 = test: as above; conditions: Gynecologic cancer cell panel viability, ATPlite luminescence, 48 h; series mostly up to 57.5 µM
Procedure, shortened: as §2

CASKI = test: as above; conditions: Gynecologic cancer cell panel viability, ATPlite luminescence, 48 h; series mostly up to 57.5 µM
Procedure, shortened: as §2

Es-2 = test: as above; conditions: Gynecologic cancer cell panel viability, ATPlite luminescence, 48 h; series mostly up to 57.5 µM
Procedure, shortened: as §2

HeLa = test: as above; conditions: Gynecologic cancer cell panel viability, ATPlite luminescence, 48 h; series mostly up to 57.5 µM
Procedure, shortened: as §2

Hek293T = test: as above; conditions: Gynecologic cancer cell panel viability, ATPlite luminescence, 48 h, control line for the selectivity index; series mostly up to 57.5 µM
Procedure, shortened: as §2

JEG-3 = test: as above; conditions: Gynecologic cancer cell panel viability, ATPlite luminescence, 48 h; series mostly up to 57.5 µM
Procedure, shortened: as §2

OV90 = test: as above; conditions: Gynecologic cancer cell panel viability, ATPlite luminescence, 48 h; series mostly up to 57.5 µM
Procedure, shortened: as §2

PA-1 = test: as above; conditions: Gynecologic cancer cell panel viability, ATPlite luminescence, 48 h; series mostly up to 57.5 µM
Procedure, shortened: as §2

SKOV3 = test: as above; conditions: Gynecologic cancer cell panel viability, ATPlite luminescence, 48 h; series mostly up to 57.5 µM
Procedure, shortened: as §2

Tov-21-G = test: as above; conditions: Gynecologic cancer cell panel viability, ATPlite luminescence, 48 h; series mostly up to 57.5 µM
Procedure, shortened: as §2

Tov112D = test: as above; conditions: Gynecologic cancer cell panel viability, ATPlite luminescence, 48 h; series mostly up to 57.5 µM
Procedure, shortened: as §2

[1] = Drug repurposing screens with cells derived from glioblastoma tumor samples (AID 1345199); conditions: GBM patient neurospheres viability, ATP luminescence, 48 h; also: % is scaled to controls: 0 for no effect and ±100 for the full control effect; nearly all actives have a fitted effect of over 40% in size
Procedure, shortened: (§3)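 Four patient lines of CD133+ GBM neurospheres were screened at several concentrations; hits were retested in those lines plus three slower-growing GBM lines, using 48-hour treatment and ATP-based viability.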

astro = test: as above; conditions: viability, ATP luminescence, 48 h; series mostly up to 45.9 µM
Procedure, shortened: as §3

[2] = target: Nuclear receptor subfamily 1 group I member 2 (Rattus norvegicus) (UniProt Q9R1A7); test: qHTS assay for small molecule activators of the rat pregnane X receptor (rPXR) signaling pathway (AID 651751; call rule not given here; also: 0% is about no effect); conditions: rPXR reporter cells, luciferase (One-Glo), 24 h
[3] = qHTS assay for small molecule activators of the human pregnane X receptor (PXR) signaling pathway (AID 720659; call rule not given here; also: 0% is about no effect)
[4] = at 45.9 µM (top of the series), tumour line B
[5] = at 46.1 µM (top of the series), tumour line C
[6] = at 45.9 µM (top of the series), tumour line D

Nuclear receptor subfamily 1 group I member 2 (Rattus norvegicus), sequence (Q9R1A7 whole entry, looked up): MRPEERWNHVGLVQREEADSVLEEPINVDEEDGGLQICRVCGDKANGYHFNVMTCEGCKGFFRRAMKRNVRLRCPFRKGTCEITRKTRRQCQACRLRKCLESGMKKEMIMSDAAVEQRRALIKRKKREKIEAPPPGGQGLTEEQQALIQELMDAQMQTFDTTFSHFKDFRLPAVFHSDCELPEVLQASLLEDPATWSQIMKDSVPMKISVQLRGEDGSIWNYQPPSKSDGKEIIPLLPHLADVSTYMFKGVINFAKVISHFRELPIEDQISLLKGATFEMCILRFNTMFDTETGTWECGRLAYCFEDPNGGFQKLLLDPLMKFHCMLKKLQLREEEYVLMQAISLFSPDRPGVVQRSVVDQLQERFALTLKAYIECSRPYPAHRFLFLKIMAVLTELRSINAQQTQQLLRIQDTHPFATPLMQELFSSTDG

OC(CCN1CCCCC1)(c1ccccc1)C1CC2C=CC1C2 (configuration not stated)
inactive: outcome (NIH3T3) | Potency (UISO) | Potency (WaGa) | Potency (C33A) | Potency (CAOV3) | Potency (CASKI) | Potency (Es-2) | Potency (HeLa) | Potency (Hek293T) | Potency (JEG-3) | Potency (OV90) | Potency (PA-1) | Potency (SKOV3) | Potency (Tov-21-G) | Potency (Tov112D) | activity, negative = cell killing [1, 4] -6.31% and -18.3% | activity, negative = cell killing [1, 5] -5.16% | Potency (astro)

Cc1ccccc1C(C(=O)NC1CCCC1)N(C(=O)Cn1cnc2ccccc21)c1cccc(F)c1 (configuration not stated)
inactive: outcome (NIH3T3) | Potency (UISO) | Potency (WaGa)

CCc1ccc(CCOc2ccc(CC3SC(=O)NC3=O)cc2)nc1 (configuration not stated)
inactive: outcome (NIH3T3) | Potency (UISO) | Potency (WaGa) | Potency (C33A) | Potency (CAOV3) | Potency (CASKI) | Potency (Es-2) | Potency (HeLa) | Potency (Hek293T) | Potency (JEG-3) | Potency (OV90) | Potency (PA-1) | Potency (SKOV3) | Potency (Tov-21-G) | Potency (Tov112D) | activity, negative = cell killing [1, 4] -10.3% | activity, negative = cell killing [1, 6] -17.6%

CCn1c(-c2nonc2N)nc2c(C#CC(C)(C)O)ncc(OC[C@H]3CCCNC3)c21
inactive: outcome (NIH3T3) | Potency (UISO) | Potency (WaGa)

O=C(Nc1nc2ccccc2n1CCN1CCOCC1)c1cccc([N+](=O)[O-])c1
inactive: outcome (NIH3T3) | Potency (UISO)

OCCC#Cc1nc(-c2ccc(F)cc2)c(-c2ccncc2)n1CCCc1ccccc1
inactive: outcome (NIH3T3) | Potency (UISO)

C1COC(NC(C2CC2)C2CC2)=N1
inactive: outcome (NIH3T3) | Potency (UISO) | Potency (WaGa) | Potency (C33A) | Potency (CAOV3) | Potency (CASKI) | Potency (Es-2) | Potency (HeLa) | Potency (Hek293T) | Potency (JEG-3) | Potency (OV90) | Potency (PA-1) | Potency (SKOV3) | Potency (Tov-21-G) | Potency (Tov112D) | activity, negative = cell killing [1, 4] -27.8% | activity, negative = cell killing [1, 5] -23.7% | Potency (astro)

CNC[C@H](O)c1cccc(O)c1
inactive: outcome (NIH3T3) | Potency (UISO) | Potency (WaGa) | Potency (C33A) | Potency (CAOV3) | Potency (CASKI) | Potency (Es-2) | Potency (HeLa) | Potency (Hek293T) | Potency (JEG-3) | Potency (OV90) | Potency (PA-1) | Potency (SKOV3) | Potency (Tov-21-G) | Potency (Tov112D) | activity, negative = cell killing [1, 4] -2.77% | activity, negative = cell killing [1, 6] 6.94% | activity, negative = cell killing [1, 5] -5.24% | Potency (astro) | max response [2] 1.25% | outcome [3]

COc1ccc(-c2oc3cc(OC)ccc3c2C(=O)c2ccc(C#N)cc2)cc1
inactive: outcome (NIH3T3) | Potency (UISO) | Potency (WaGa)
